Source: PubChem BioAssay
Tau fluor counter = Counterscreen qHTS for Inhibitors of Tau Fibril Formation, Fluorescence Polarization; tau K18 P301L Alexa594 fluorescence, heparin fibrillization; Potency, µM (titrated, usually from 57.7 µM); actives 0.93% (n = 280,000); further: nearly all actives have a fitted effect of over 55% in size
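Human tau K18 P301L (15 uM unlabeled, 0.24 uM Alexa 594-labeled) in 100 mM sodium acetate pH 7 with 20 uM heparin, 6 hr at 37 C. ThT 30 uM added, 1 hr ambient; Alexa 594 FP and total fluorescence read at 555/632 nm.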
Tau ThT inhib = qHTS for Inhibitors of Tau Fibril Formation, Thioflavin T Binding | recombinant tau K18 P301L (four-repeat tau fragment), heparin-induced fibrillization, ThT fluorescence | AID 1460, 2008 | actives 2.1% (n = 270,000) | Potency, µM (highest dose often 57.4 µM), hits mostly inhibitors; further: nearly all actives have a fitted effect of over 55% in size
Target sequence (P10636 561-689 P618L limits assumed): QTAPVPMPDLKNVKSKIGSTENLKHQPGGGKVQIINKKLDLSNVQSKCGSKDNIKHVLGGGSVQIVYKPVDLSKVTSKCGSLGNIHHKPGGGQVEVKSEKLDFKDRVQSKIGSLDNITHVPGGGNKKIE
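In this qHTS, human K18 P301L tau is incubated with compound and heparin for 6 hr at 37 C, and Thioflavin T fluorescence then reports fibril load.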
TR SRC2 fluor cs = Total Fluorescence Counterscreen for Inhibitors of the Interaction of Thyroid Hormone Receptor and Steroid Receptor Coregulator 2; TRb/SRC2 Texas Red total fluorescence interference; AID 1479, 2009; actives 0.29% (n = 280,000); Potency, µM (series often up to 106 µM); active means well fitted curve in either direction with a large enough effect; inconclusive means small, poorly fitted or top-dose-only effect
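Human TRb ligand-binding domain at 0.6 uM with 20 nM Texas Red SRC2 peptide in Tris buffer containing 1 uM T3 and 5% DMSO, incubated with compound 5 h at ambient temperature. Total fluorescence (555/632 nm) calculated as parallel + 2 × perpendicular.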
TRb SRC2 PPI = qHTS for Inhibitors of the Interaction of Thyroid Hormone Receptor and Steroid Receptor Coregulator 2. Thyroid hormone receptor beta (Homo sapiens), P10828. TRbeta-SRC2 peptide binding, fluorescence polarization; receptor liganded with 1 µM T3. Potency, µM (top dose mostly 106 µM), hits mostly inhibitors. actives 0.065% (n = 280,000). AID 1469, 2008; further: nearly all actives have a fitted effect of over 50% in size
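Decrease in fluorescence polarization of 20 nM Texas Red SRC2 coactivator peptide flagged inhibition of its binding to 0.6 uM TRb LBD; 1 uM T3 included, incubation 5 hr, ex 555/em 632 nm.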
Tau FP inhib = qHTS for Inhibitors of Tau Fibril Formation, Fluorescence Polarization; K18 P301L tau heparin fibrillization, Alexa594 FP, 6 h; Potency, µM (doses to about 57.7 µM), hits mostly inhibitors; actives 0.39% (n = 280,000); further: nearly all actives have a fitted effect of over 55% in size
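Human K18 P301L fragment (15 uM unlabeled plus 0.24 uM Alexa 594-labeled) in 100 mM sodium acetate pH 7 with compound, aggregation induced by 20 uM heparin for 6 hr at 37 C. ThT (30 uM) added for 1 hr, then Alexa 594 FP read.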
Large screens that a line does not name were inactive; [ ] = another dose, or the depositor's remark. An excerpt weighted towards active compounds, which were near 3.1% of everything screened. Unless noted, the call rests on the fitted dose curve; in most records, active means well fitted curve in the direction sought with a large enough effect; inconclusive means small, poorly fitted or top-dose-only effect, or another doubt; inactive means no such curve, though single readings can be large; an effect the other way counts as inactive or inconclusive.

Cc1nc(NC(=O)/C=C/c2ccccc2)n[nH]1	Tau ThT inhib 15.8µM, Tau FP inhib inconclusive
COc1ccccc1NC(=O)c1c(Nc2ccccc2F)sc(C(=O)Nc2cccc(Cl)c2)c1N	Tau fluor counter inconclusive, Tau FP inhib inconclusive
CN(C)c1ccc(CNC(=O)CN2CCSc3ccc(S(=O)(=O)N(C)C)cc32)cc1	none
CNC(=S)Nc1ccc(-c2nc3ccc(C)cc3s2)cc1	Tau fluor counter inconclusive, Tau FP inhib inconclusive
COc1ccc2cc(C(=O)NCc3ccc4c(c3)CCN4C(=O)c3ccc(C)cc3)[nH]c2c1	Tau fluor counter inconclusive
CCCCOC(=O)c1c(C)oc2ccc(NS(=O)(=O)c3ccc4c5c(cccc35)C(=O)N4)cc12	Tau fluor counter 16µM[quencher], Tau ThT inhib inconclusive
CC(=O)c1ccc(NC(=O)Nc2sc3nc4n(c(=O)c3c2C)CCC(C)CC4)cc1 (stereo not given)	Tau fluor counter 12.6µM[quencher], Tau ThT inhib inconclusive, Tau FP inhib inconclusive
Cc1ccc(P(=O)(CSC(=N)N)c2ccc(C)cc2)cc1	Tau ThT inhib 13µM, Tau FP inhib inconclusive
COCCCN1C(=O)CS/C1=N\S(=O)(=O)c1ccccc1	none
CC(=O)NN1C(=O)/C(=C/c2ccc(Br)o2)SC1=S	Tau fluor counter inconclusive, Tau ThT inhib 16µM, Tau FP inhib inconclusive
O=C(O)COc1ccc(/C=C/c2nc3ccc([N+](=O)[O-])cc3s2)cc1	Tau ThT inhib 2µM
C[Si](C)(Cl)[Si](C)(C)Cl	none (no result: Tau fluor counter, Tau ThT inhib, Tau FP inhib)
CCOC(=O)C1(C)C=C(Nc2ccc(O)cc2)C(=O)N1c1ccc(O)cc1 (stereo not given)	Tau fluor counter inconclusive, Tau ThT inhib 14µM, Tau FP inhib 28µM
COc1ccc(Nc2ncc(C(=O)Nc3ccc(F)cc3F)c3ccccc23)cc1	Tau fluor counter 11µM[quencher], Tau ThT inhib inconclusive, Tau FP inhib inconclusive
Cc1ccccc1CCNCc1c(C(=O)O)c(C)n(Cc2c(F)cccc2Cl)c1C	none
O=C1c2ccccc2C(=O)c2c1oc(C(F)(F)F)c2C(=O)c1ccccc1	Tau fluor counter inconclusive, Tau ThT inhib inconclusive
Cc1cccc(-c2noc(-c3cccnc3NCc3ccc(Cl)cc3)n2)c1	Tau FP inhib inconclusive
O=c1[nH]sc2ccccc12	Tau ThT inhib 11µM, Tau FP inhib 25µM
CCn1c(C)cc(=S)c2ccccc21	Tau ThT inhib 20µM, Tau FP inhib inconclusive
CCN(CC)c1ccc(C(=O)Nc2ccccc2)cc1[N+](=O)[O-]	Tau fluor counter inconclusive, Tau ThT inhib 16µM
Cc1cccc(-c2nc(SCC(=O)Nc3ccc4c(c3)OCO4)c(-c3ccccc3)[nH]2)c1	Tau fluor counter 6.3µM[quencher], Tau ThT inhib inconclusive, Tau FP inhib inconclusive
CN(C)c1ccc(CNc2nc(-c3ccco3)nn2S(=O)(=O)c2ccc(Cl)cc2)cc1	TR SRC2 fluor cs inconclusive
O=C(O)c1ccc(Cl)c(S(=O)(=O)Nc2ccc3[nH]c(=O)[nH]c3c2)c1	Tau fluor counter inconclusive, Tau ThT inhib 14.1µM, Tau FP inhib inconclusive
c1ccc(-c2nc(-c3cccs3)[nH]c2-c2ccccc2)cc1	Tau fluor counter inconclusive
O=C(CCNc1ccc(F)cc1)c1cccc([N+](=O)[O-])c1	Tau fluor counter 16µM[quencher], Tau ThT inhib inconclusive
CCOc1ccc2c(c1)c(=O)c(C(=O)c1ccc3c(c1)OCO3)cn2Cc1cccc(F)c1	none
CCN(CC)CCNC(=O)c1[nH]c2ccc(OCc3ccccc3)cc2c1C	Tau fluor counter 20µM[quencher]
Cc1cc(-c2csc(NCc3ccccc3)n2)c(C)n1C	Tau fluor counter inconclusive, Tau ThT inhib inconclusive
CS/C(N)=N/N=C/c1c(O)ccc2ccccc12	Tau fluor counter inconclusive, Tau ThT inhib inconclusive
